Screening data from PubChem.
FAS TE block: inhibitors of human fatty acid synthase thioesterase domain; P49327; recombinant FAS-TE, OMFH fluorogenic substrate, fluorescence endpoint; inhibition, % at 15 µM; 0.67% of 360,000 active;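 active means compounds whose normalised, plate-corrected inhibition of enzyme fluorescence in the single-dose primary screen is 50% or more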;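 further: 0% = DMSO with enzyme and 100% = substrate without enzyme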
GRIN3A LBD mod: NR3A (human) ligand-binding domain modulation; NR3A LBD differential scanning fluorimetry, Tm shift; 0% = protein alone, 100% = glycine-bound protein; Tm shift relative to glycine control, % at 25 µM; 2.5% of 340,000 active;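 active means melting temperature shift of at least 10% of the positive control shift, at one fixed dose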
Myeloid diff 2: myeloid differentiation induction; ER-HoxA9 myeloid progenitors, lysozyme-GFP differentiation, flow cytometry; calls only at 10 µM; 1% of 360,000 active; AID 624256;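 active means normalized GFP-positive differentiation at or above the plate's own cutoff, the solvent-only control mean plus 3 SD; inconclusive means no clear call, values can overlap the other calls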;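 further: cells exposed to compound for four days before flow analysis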
rCAG binder: molecules binding r(CAG) RNA repeats | r(CAG) RNA repeat, TO-PRO-1 dye displacement fluorescence | inhibition, % at 3 µM | 1.3% of 370,000 active | AID 651821;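 active means inhibition above the plate cutoff, the mean of all test compounds on that plate plus 3 SD, cut at about 35% in these data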;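 further: 0% = DMSO alone and 100% = 100 µM mitoxantrone as full dye displacement; higher means more dye released from RNA so lower well fluorescence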
MPTP block: blocks calcium-induced mitochondrial swelling. isolated mouse mitochondria, Ca2+ swelling absorbance, 30 min. inhibition, % at 10 µM. 1.4% of 360,000 active;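 active means inhibition of 50% or more, scaled per plate between neutral and stimulator controls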;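 further: 0% = DMSO wells given calcium and 100% = 1 mM EGTA wells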
FAS-TE conf: FAS thioesterase (human) inhibition, confirmation. 45% of 2,300 active. recombinant FAS-TE, OMFH fluorogenic substrate, fluorescence. inhibition, % at 15 µM. shares compounds with FAS TE block;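 active means compounds inhibiting the enzyme by at least 50% at 15 µM in any one of the replicates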;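 further: 0% = enzyme with DMSO only and 100% = wells lacking enzyme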
Numbers without * were called inactive; i = inactive; ? = inconclusive; nt = not tested or not shown. Hits are enriched below; roughly 5.7% of the tested compounds scored in any of these assays.

SMILES	FAS TE block	GRIN3A LBD mod	Myeloid diff 2	rCAG binder	MPTP block	FAS-TE conf
Cc1ccc([C@@H]2C[C@H]3[C@@H](CN2S(=O)(=O)c2ccc(C)cc2)C(=O)C[C@@H](c2ccccc2)N3S(=O)(=O)c2ccc(C)cc2)cc1	30.7	nt	i	11.1	-0.6	nt
Cc1c(Br)c([N+](=O)[O-])nn1CC(=O)Nc1ccc(Cc2ccncc2)cc1	68.3*	-2.6	i	4.0	6.6	64.1*
c1ccc(C2c3c(ccc4ccccc34)Oc3ncn4nc(-c5ccco5)nc4c32)cc1 (stereo not drawn)	77.1*	3.0	i	0.7	1.6	15.7
COc1cc([N+](=O)[O-])ccc1-c1ccc(C(=O)Nc2ccc(NC(C)=O)cc2)o1	-9.2	-5.2	i	10.0	0.7	nt
CCCOc1ccc(NC(=O)CC2C(=O)N(CC)C(=S)N2Cc2cccs2)cc1 (stereo not drawn)	59.2*	-1.1	i	9.4	-0.7	65.2*
COc1ccccc1N1CCN(C(=O)CCCn2c(=S)[nH]c3ccccc3c2=O)CC1	52.6*	nt	i	2.4	1.3	19.8
COc1ccc(NC(=O)COC(=O)c2cc([N+](=O)[O-])ccc2N2CCOCC2)cc1	79.5*	0.3	i	-0.4	2.3	60.4*
O=C(OCc1ccc([N+](=O)[O-])cc1)C1CCN(S(=O)(=O)c2ccccc2)CC1	60.3*	1.3	i	-4.8	0.2	60.4*
N=c1c(S(=O)(=O)c2ccc(Br)cc2)cc2c(=O)n3ccccc3nc2n1Cc1ccco1	39.0	-0.5	i	26.5	1.8	nt
COCC(=O)N1CCC(C(=O)NC2CCCc3ccccc32)CC1 (stereo not drawn)	nt	nt	nt	0.7	nt	nt
Cc1nc2ccc([N+](=O)[O-])cc2c(=O)n1Cc1ccc(Br)cc1	93.0*	-7.0	i	-2.0	6.1	62.9*
CCOc1ccc(S(=O)(=O)N2CCCC(C(=O)NCc3cccnc3)C2)cc1 (stereo not drawn)	-5.8	-0.3	i	-5.8	1.6	nt
Cc1ccc(Nc2nnc(SCC(=O)Nc3ccc(S(=O)(=O)N4CCOCC4)cc3)s2)cc1	11.8	33.2*	i	15.2	9.2	nt
Cc1ccc(S(=O)(=O)N2CCN(Cc3ccccc3)CC2)c(C)c1N(C)S(=O)(=O)c1ccccc1	52.3*	-1.5	i	7.8	2.5	13.0
CN1C[C@H](C(=O)NC2(C)OC3(O)[C@@H]4CCCN4C(=O)[C@H](Cc4ccccc4)N3C2=O)CC2c3cccc4[nH]cc(c34)C[C@H]21 (stereo partly drawn)	58.8*	-6.8	i	3.6	-3.4	73.0*
O=C(NN1C(=O)c2ccccc2NC1c1ccc([N+](=O)[O-])o1)c1ccccc1 (stereo not drawn)	52.2*	0.4	i	1.9	-0.4	40.0
O=C(Nc1ccc2c(c1)OCCO2)C(c1ccnc2ccccc12)N1CCN(c2ccc(C(F)(F)F)cn2)CC1 (stereo not drawn)	92.1*	nt	i	11.9	1.6	33.0
COc1ccc(-c2noc(CCC(=O)N3CCN(c4ccccc4)CC3)n2)cc1	-8.8	2.5	i	2.7	0.9	nt
COc1ccc(/C=C(\NC(=O)c2ccc([N+](=O)[O-])cc2)C(=O)NCCN2CCOCC2)cc1	64.3*	-0.5	i	-1.5	0.1	73.4*
Cc1ccc(COC(=O)CCc2nc3ccccc3c(=O)[nH]2)cc1	-9.6	-0.5	i	-0.7	0.8	nt
CC(=O)c1cccc(-c2ccnc3c2CC(C(=O)Nc2cccc(NS(C)(=O)=O)c2)O3)c1 (stereo not drawn)	-2.0	nt	i	3.4	-0.9	nt
C[C@H](CO)N1C[C@H](C)[C@@H](CN(C)S(=O)(=O)c2cn(C)cn2)Oc2ncc(Br)cc2C1=O	-10.6	nt	i	3.1	-0.9	nt
COc1ccccc1C(=O)N1CCC2CCN(C(=O)OC(C)(C)C)C2C1 (stereo not drawn)	nt	nt	nt	1.4	nt	nt
COc1cccc(-c2nn(Cc3ccccc3)cc2CO)c1	-4.4	3.5	i	-1.9	-2.2	nt
O=C(Nc1ccccc1)c1cc([N+](=O)[O-])ccc1Cl	28.0	3.3	i	2.0	-1.8	nt
O=C(NC(=S)N1CCN(c2nc(-c3ccccc3)cs2)CC1)c1cncc(Br)c1	41.5	-18.6	i	24.2	0.3	nt
O=S(=O)(c1ccc(F)cc1)N1CCCC(c2nc(-c3ccc(F)cc3)no2)C1 (stereo not drawn)	58.3*	2.0	i	-3.7	-0.8	23.4
O=C(Nc1cccc(S(=O)(=O)NC2=NCCCCC2)c1)c1cc(-c2ccc(Cl)cc2)nc2ccccc12	57.3*	-2.2	i	15.2	-17.9	26.5
CC(C)(C)CC(C)(C)n1nnnc1N	-2.3	-0.8	i	0.9	-0.7	nt
